Measured values published in PubChem BioAssay (NCI).
This is part of a sample that, as a whole, favours compounds with a hit. Of some 83,000 tested, about 20% had one in any assay.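 Results are percent growth after 48 hours of single-concentration exposure. 100 means growth as in untreated cells, lower positive values show inhibition; negative values down to -100 show cell death.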 The source made the active and inactive calls. How the source made its calls: active means growth percent below 10; inactive means the rest.

Tested on: MDA-MB-468 breast
Assay: NCI-60 one-dose screen, 48 h (100 = growth as untreated, 0 = no growth, -100 = all killed)
Settings: 10 µM unless noted

| SMILES | growth |
| --- | --- |
| CNC(=O)c1ccccc1Nc1nc(Nc2ccc3c(c2OC)CCC[C@H](N2CCN(CCO)CC2)C3)ncc1Cl | -52.8% (active) |
| [2H]C([2H])([2H])Oc1cccc(/C=C/C(=O)/C=C(/C=C/c2cccc(OC([2H])([2H])[2H])c2OC([2H])([2H])[2H])OB(F)F)c1OC([2H])([2H])[2H] | 54.6% (inactive) |
| CN1C(=O)N(C)C2C1NN=c1s/c(=C\c3ccc(Cl)cc3Cl)c(=O)n12 (centres undefined) | 27.4% (inactive) |
| CCOC(=O)c1c2c(n3ccc(NC(=O)CCN(CC)CC)cc13)C(=O)c1ncccc1C2=O | 81.7% (inactive) |
